Test [1] in a line: Human pregnane X receptor (PXR) small molecule agonists, qHTS cell viability counter screen (AID 1346977). Note: nearly all actives have a fitted effect of over 50% in size. In short, it runs like this:
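After a 5hr pre-incubation, PXR-Luc HepG2 cells received compounds plus positive control in DMSO and were kept 24hr at 37C. Cell viability was quantified by fluorescence from CellTiter-Fluor added for the final hour.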
On the technique in general: Quantitative high-throughput screening tests each substance at several concentrations.

Test [2] can be described thus: Caspase-3/7 induction in HepG2 cells by small molecules, qHTS assay (AID 1346978). Note: nearly all actives have a fitted effect of over 15% in size. In short, it runs like this:
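Caspase-3/7 induction was measured by Caspase-Glo 3/7 luminescence (30 min, room temperature) after a 17 hr compound exposure of wild-type HepG2 cells seeded at 2,000 per well and pre-incubated 5 hr.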

Test [3] in a line: Caspase-3/7 induction in CHO-K1 cells by small molecules, qHTS cell viability counter screen (AID 1346979). Note: nearly all actives have a fitted effect of over 35% in size. In outline:
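Multiplexed with Caspase-Glo 3/7 in CHO-K1 cells, this counter screen added CellTiter-Fluor after 16hr of compound exposure and recorded fluorescence 1hr later.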

Test [4] is described as follows: Caspase-3/7 induction in CHO-K1 cells by small molecules, qHTS assay (AID 1346980). Note: nearly all actives have a fitted effect of over 15% in size. In short, it runs like this:
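Luminescent Caspase-Glo 3/7 read (30min, room temperature) quantified apoptosis induction. Cells were wild-type CHO-K1, treated with compound for 17hr at 37 C and 5% CO2.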

A short description of test [5]: Caspase-3/7 induction in HepG2 cells by small molecules, qHTS cell viability counter screen (AID 1346981). Note: series mostly up to about 92 µM; nearly all actives have a fitted effect of over 30% in size. In outline:
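In this quantitative HTS counter screen, compounds delivered in DMSO were left on unmodified HepG2 cells for 16 hr at 37 C. Viability was then determined fluorometrically with CellTiter-Fluor, in parallel with caspase-3/7 induction in the same wells.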

Test [6] concerns the target Nuclear receptor subfamily 1 group I member 2 (Homo sapiens) (UniProt O75469). Description: Human pregnane X receptor (PXR) small molecule agonists, qHTS assay (AID 1346982). Note: nearly all actives have a fitted effect of over 35% in size. In outline:
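Reporter HepG2 cells expressing PXR-Luc are cultured in charcoal-stripped FBS (5%), treated with compounds for 24 hr at 37 C, and assayed by ONE-Glo luminescence after 30 min at room temperature.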

Test [7] addresses Nuclear receptor subfamily 1 group I member 2 (Rattus norvegicus) (UniProt Q9R1A7). Description: Rat pregnane X receptor (rPXR) activation by small molecules, qHTS assay (AID 1346983). Note: nearly all actives have a fitted effect of over 20% in size. Particulars: rPXR luciferase reporter cells, One-Glo luminescence, 24 h; max activation: stronger effect = higher value. In outline: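 Luminescent readout (One-Glo luciferase, 30 min room temperature) followed 24 hr compound treatment at 37 C of rPXR cells plated 2,000 per well and preincubated 5hr; qHTS format with compounds delivered in DMSO.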

The target of test [8] is Nuclear receptor subfamily 1 group I member 2 (Homo sapiens) (UniProt O75469). In words: CYP3A4 induction through human pregnane X receptor (PXR) by small molecules, qHTS assay (AID 1346984). Note: nearly all actives have a fitted effect of over 40% in size. Note: potency is the fitted concentration of half-maximal effect. In short, it runs like this: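 Induction measured in HepG2-based DPX-2 cells co-expressing human PXR and a CYP3A4 promoter-driven luciferase. After a 24-hour compound exposure, cells received CYP3A4 luciferin substrate at 3uM final for 3 hours, and light output was then recorded.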
Chain of Nuclear receptor subfamily 1 group I member 2 (Homo sapiens) (O75469 whole entry, looked up): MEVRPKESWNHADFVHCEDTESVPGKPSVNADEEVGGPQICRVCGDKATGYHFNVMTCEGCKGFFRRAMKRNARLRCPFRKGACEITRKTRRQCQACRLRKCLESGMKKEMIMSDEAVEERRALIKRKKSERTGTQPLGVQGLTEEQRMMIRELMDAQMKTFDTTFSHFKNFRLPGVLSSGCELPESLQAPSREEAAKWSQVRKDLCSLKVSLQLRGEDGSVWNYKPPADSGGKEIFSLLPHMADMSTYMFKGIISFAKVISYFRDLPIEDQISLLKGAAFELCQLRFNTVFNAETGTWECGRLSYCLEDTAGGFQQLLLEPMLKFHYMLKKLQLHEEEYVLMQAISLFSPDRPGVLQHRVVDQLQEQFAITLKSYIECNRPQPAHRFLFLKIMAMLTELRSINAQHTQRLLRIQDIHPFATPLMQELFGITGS

For test [9] the target is unchanged. In words: Human pregnane X receptor (PXR) activation by small molecules, qHTS assay (AID 1346985). Note: nearly all actives have a fitted effect of over 40% in size. In short, it runs like this: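 DPX-2 cells (HepG2 co-transfected with a PXR response element and a CYP3A4-promoter luciferase construct) were seeded at 2,000 per well, rested 5 hr at 37C, then exposed to DMSO-dissolved compounds for 24 hr. Activation was read as luciferase luminescence.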

Test [10] concerns the target Cytochrome P450 2D6 (Homo sapiens) (UniProt P10635). Description: Cytochrome P450 Family 2 Subfamily D Member 6 (CYP2D6) small molecule antagonists: luciferase reporter qHTS assay (AID 1671196). Note: series mostly up to about 120 µM; nearly all actives have a fitted effect of over 50% in size. In outline: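 Test chemicals meet CYP2D6 plus proluciferin substrate (10 min, RT); NADPH regenerating solution then drives turnover for 1 h. Detection reagent halts the reaction; luminescence measured after 20 min.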
In general terms: A reporter such as luciferase makes a cellular process visible.

Test [11] concerns the target Cytochrome P450 2C19 (Homo sapiens) (UniProt P33261). In words: Cytochrome P450 Family 2 Subfamily C Member 19 (CYP2C19) small molecule antagonists: luciferase reporter qHTS assay (AID 1671197). Note: nearly all actives have a fitted effect of over 65% in size. Note: potency is the fitted concentration of half-maximal effect. In short, it runs like this:
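Luminescent readout of CYP2C19 activity: luciferin product detected 20 min after adding detection reagent. Before that, compound and enzyme-substrate mix preincubated 10 min at room temperature; NADPH-regenerating system started a 1 h, 37C reaction. Ketoconazole as positive control.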

The target in test [12] is Cytochrome P450 2C9 (Homo sapiens) (UniProt P11712). In words: Cytochrome P450 Family 2 Subfamily C Member 9 (CYP2C9) small molecule antagonists: luciferase reporter qHTS assay (AID 1671198). Note: series mostly up to about 120 µM; nearly all actives have a fitted effect of over 50% in size. In outline: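 Enzyme-substrate mix preincubated with compound 10 min at room temperature; reaction started with NADPH regeneration solution, 1 h 37C. Luminescent luciferin product read after 20 min detection reagent.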
Chain of Cytochrome P450 2C9 (Homo sapiens) (P11712 whole entry, looked up): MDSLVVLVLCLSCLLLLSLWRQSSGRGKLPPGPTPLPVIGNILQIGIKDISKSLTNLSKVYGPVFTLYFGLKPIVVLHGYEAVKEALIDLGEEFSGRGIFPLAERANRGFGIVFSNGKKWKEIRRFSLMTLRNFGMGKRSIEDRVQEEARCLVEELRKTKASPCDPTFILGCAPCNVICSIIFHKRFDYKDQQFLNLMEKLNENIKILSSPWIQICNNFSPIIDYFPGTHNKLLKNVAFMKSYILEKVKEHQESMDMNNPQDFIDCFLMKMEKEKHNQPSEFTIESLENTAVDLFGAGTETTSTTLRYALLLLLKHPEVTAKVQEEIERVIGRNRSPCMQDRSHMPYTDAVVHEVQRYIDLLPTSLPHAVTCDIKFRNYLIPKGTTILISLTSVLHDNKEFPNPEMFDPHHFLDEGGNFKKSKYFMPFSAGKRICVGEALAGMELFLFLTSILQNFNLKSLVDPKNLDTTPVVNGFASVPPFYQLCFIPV

For test [13], the target named is Cytochrome P450 1A2 (Homo sapiens) (UniProt P05177). Description: Cytochrome P450 Family 1 Subfamily A Member 2 (CYP1A2) small molecule antagonists: luciferase reporter qHTS assay (AID 1671199). Note: nearly all actives have a fitted effect of over 50% in size. Note: potency is the fitted concentration of half-maximal effect. In short, it runs like this: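 Steps: enzyme-substrate mix dispensed; test compounds and furafylline control pinned in; 10 min room temperature; NADPH regeneration solution added, 1 h; reaction stopped with luciferin detection reagent; luminescence read after 20 min.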
Chain of Cytochrome P450 1A2 (Homo sapiens) (P05177 whole entry, looked up): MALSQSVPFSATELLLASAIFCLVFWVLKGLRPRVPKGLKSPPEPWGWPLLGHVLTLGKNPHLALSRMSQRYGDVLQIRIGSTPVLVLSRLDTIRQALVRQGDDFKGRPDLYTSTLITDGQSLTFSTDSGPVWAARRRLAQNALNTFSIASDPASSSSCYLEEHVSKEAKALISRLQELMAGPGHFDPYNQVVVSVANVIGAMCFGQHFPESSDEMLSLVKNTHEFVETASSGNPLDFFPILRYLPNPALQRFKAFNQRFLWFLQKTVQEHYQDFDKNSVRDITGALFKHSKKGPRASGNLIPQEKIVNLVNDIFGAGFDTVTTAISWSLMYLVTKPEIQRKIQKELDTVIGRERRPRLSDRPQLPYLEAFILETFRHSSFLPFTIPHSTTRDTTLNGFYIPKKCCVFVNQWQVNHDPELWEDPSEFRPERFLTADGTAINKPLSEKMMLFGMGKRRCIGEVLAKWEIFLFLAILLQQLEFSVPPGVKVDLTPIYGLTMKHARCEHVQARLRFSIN

In test [14] the target is Voltage-gated inwardly rectifying potassium channel KCNH2 (Homo sapiens) (UniProt Q12809). Description: Human Ether-a-go-go-Related Gene (hERG) channel small molecule antagonists: fluorescence cell-based qHTS assay (AID 1671200). In outline: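 Cell line hERG-U2OS; dye FluxOR II, 1 h RT dark; Tl+ stimulus; ex 480/em 540 nm, read each second for 2 min.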
Chain of Voltage-gated inwardly rectifying potassium channel KCNH2 (Homo sapiens) (Q12809 whole entry, looked up): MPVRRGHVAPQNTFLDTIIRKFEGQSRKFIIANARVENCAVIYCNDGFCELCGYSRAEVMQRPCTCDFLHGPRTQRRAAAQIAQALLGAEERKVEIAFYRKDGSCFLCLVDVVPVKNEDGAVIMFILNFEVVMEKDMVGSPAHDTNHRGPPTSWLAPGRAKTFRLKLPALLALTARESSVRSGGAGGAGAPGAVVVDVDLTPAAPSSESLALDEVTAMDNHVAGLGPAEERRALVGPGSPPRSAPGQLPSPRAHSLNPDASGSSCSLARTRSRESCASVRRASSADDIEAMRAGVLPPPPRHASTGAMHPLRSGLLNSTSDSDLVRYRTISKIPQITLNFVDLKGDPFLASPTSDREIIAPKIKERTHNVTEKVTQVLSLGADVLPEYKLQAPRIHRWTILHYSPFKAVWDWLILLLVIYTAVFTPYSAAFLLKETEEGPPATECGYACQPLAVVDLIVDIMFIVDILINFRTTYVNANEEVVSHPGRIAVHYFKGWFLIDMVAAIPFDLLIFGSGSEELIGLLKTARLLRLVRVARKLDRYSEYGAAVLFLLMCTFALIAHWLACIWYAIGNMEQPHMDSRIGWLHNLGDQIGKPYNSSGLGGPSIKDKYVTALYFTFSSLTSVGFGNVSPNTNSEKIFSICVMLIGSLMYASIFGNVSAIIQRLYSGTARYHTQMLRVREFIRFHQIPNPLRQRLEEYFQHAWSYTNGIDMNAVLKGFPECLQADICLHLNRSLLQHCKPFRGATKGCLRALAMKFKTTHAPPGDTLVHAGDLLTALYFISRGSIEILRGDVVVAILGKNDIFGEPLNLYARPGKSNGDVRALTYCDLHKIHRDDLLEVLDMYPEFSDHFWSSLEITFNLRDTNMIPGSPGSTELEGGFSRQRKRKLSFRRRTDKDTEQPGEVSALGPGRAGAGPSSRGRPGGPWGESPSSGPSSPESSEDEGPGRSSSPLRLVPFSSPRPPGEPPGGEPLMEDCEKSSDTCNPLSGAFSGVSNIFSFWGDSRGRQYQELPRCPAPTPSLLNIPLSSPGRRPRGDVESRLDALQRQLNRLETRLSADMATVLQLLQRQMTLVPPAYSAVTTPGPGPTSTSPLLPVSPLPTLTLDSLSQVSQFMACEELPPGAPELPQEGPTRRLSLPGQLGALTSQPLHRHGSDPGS
Background: Block of hERG is tested as a sign of cardiac risk.

Test [15] has as its target Cytochrome P450 3A4 (Homo sapiens) (UniProt P08684). In words: Cytochrome P450 Family 3 Subfamily A Member 4 (CYP3A4) small molecule antagonists: luciferase reporter qHTS assay (AID 1671201). In outline:
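Room-temperature assay throughout: 10 min compound–enzyme/substrate preincubation, 1 h reaction after NADPH regeneration solution, 20 min detection. Luciferin formed from proluciferin substrate is quantified by luminescence.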

The text below walks through data of PubChem BioAssay (Tox21).

Several values for one entry are separate records, joined by “and”; a condition that tells them apart may be missing. Equal entries are not always repeated. Unmarked numbers belong to inactive results. Inconclusive results are not listed. Activity calls are given as the source filed them. Calls come from the whole dose curve; as a rule, active = well fitted curve in the direction sought with a large enough effect in the repeat runs; inconclusive = weak or mixed curves; inactive = no such curve, though single readings can be large; an effect the other way counts as inactive or inconclusive.
% is set by controls: 0 for no effect and ±100 for the full control effect.

Chain of Cytochrome P450 2D6 (Homo sapiens) (P10635 whole entry, looked up): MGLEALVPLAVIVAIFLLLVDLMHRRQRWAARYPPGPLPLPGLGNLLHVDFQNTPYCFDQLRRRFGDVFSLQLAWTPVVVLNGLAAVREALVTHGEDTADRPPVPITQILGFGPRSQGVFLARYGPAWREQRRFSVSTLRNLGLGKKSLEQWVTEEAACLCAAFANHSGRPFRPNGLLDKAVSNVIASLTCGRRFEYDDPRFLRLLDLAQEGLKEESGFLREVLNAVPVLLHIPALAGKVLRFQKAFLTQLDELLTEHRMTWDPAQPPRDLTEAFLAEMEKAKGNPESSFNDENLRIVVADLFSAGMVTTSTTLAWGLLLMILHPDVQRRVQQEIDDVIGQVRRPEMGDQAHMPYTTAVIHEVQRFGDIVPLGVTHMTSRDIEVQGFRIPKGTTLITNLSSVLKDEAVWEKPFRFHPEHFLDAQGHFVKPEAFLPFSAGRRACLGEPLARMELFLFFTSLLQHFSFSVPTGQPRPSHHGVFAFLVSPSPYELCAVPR
Chain of Cytochrome P450 3A4 (Homo sapiens) (P08684 whole entry, looked up): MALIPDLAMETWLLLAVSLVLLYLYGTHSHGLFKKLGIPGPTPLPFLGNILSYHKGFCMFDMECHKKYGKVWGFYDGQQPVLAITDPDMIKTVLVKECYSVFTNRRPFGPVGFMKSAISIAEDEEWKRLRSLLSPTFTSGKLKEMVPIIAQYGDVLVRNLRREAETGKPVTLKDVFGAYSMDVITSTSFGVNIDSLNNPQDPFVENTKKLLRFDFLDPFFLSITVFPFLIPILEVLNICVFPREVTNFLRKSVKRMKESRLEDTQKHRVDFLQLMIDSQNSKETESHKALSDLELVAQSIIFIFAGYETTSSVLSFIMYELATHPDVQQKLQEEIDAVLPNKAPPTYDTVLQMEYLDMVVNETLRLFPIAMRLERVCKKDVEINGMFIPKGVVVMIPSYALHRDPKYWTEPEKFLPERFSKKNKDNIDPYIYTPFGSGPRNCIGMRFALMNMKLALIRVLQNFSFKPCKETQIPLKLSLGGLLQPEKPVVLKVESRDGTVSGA
Chain of Cytochrome P450 2C19 (Homo sapiens) (P33261 whole entry, looked up): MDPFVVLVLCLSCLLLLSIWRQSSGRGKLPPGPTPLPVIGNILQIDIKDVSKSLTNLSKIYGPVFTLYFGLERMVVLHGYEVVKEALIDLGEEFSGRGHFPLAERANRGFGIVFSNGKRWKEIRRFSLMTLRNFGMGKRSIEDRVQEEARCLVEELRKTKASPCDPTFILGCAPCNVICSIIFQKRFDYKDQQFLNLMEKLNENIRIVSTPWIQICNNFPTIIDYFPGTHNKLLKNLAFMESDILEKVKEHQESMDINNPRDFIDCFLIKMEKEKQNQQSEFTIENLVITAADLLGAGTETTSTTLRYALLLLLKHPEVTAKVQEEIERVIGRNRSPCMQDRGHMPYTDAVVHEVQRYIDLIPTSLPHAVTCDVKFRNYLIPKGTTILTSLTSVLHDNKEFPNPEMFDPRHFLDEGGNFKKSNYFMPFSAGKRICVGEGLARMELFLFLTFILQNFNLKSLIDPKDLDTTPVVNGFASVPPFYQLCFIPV
Chain of Nuclear receptor subfamily 1 group I member 2 (Rattus norvegicus) (Q9R1A7 whole entry, looked up): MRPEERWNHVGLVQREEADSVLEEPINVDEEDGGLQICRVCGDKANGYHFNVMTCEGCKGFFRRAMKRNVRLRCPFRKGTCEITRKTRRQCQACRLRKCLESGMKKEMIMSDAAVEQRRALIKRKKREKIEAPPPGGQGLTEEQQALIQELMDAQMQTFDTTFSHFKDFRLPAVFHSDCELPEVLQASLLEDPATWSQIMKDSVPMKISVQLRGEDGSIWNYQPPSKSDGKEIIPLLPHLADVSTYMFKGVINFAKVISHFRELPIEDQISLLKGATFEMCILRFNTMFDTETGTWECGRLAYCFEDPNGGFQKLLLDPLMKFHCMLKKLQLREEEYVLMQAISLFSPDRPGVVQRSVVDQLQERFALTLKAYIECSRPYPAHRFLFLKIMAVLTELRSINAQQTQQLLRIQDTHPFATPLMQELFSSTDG

Take `CN1[C@@H]2CC[C@H]1CC(OC(=O)C(O)c1ccccc1)C2` (stereo partly specified): the Potency result in [1], in [3], in test [5], in [6], in test [8] and in test [9] was “inactive” each time. The Potency result in [10], in test [11], in test [12], in test [13], in [14] and in [15] was “inactive” throughout. Besides, the compound was classed as inactive in test [2] and in [4]. Further, the max activation in [7] was 2.11% and -0.222%.

With `CC(C)NNC(=O)c1ccncc1`, the Potency result in test [1], in test [3], in test [5], in test [6], in test [8] and in test [9] was “inactive” throughout. Further, the Potency entry in test [13], in test [14] and in test [15] was “inactive” in each case. Besides, the result in test [2] and in test [4] was inactive. Besides, the max activation in [7] is -0.682%.

`Cc1ccc(C(=O)Nc2ccc(S(=O)(=O)O)c3cc(S(=O)(=O)O)cc(S(=O)(=O)O)c23)cc1NC(=O)c1cccc(NC(=O)Nc2cccc(C(=O)Nc3cc(C(=O)Nc4ccc(S(=O)(=O)O)c5cc(S(=O)(=O)O)cc(S(=O)(=O)O)c45)ccc3C)c2)c1`: the Potency entry in [1], in test [3], in test [5], in test [6], in [8] and in [9] was “inactive” each time. For the same compound, the Potency result in test [12], in test [14] and in [15] was “inactive” each time. Further, the outcome in test [2] and in [4] was inactive. Besides, the max activation in test [7] is -1.36%.

Turning to `CN(C)C(=O)Oc1ccc[n+](C)c1`, the Potency result in test [1], in [3], in test [5], in test [6], in test [8] and in [9] was “inactive” throughout. Further, the Potency entry in test [10], in test [11], in [12], in [13], in [14] and in test [15] was “inactive” throughout. The result in [2] and in test [4] was inactive. In addition, the max activation in [7] is -1.23%.

`CC[C@H]1OC(=O)[C@H](C)[C@@H](O[C@H]2C[C@@](C)(OC)[C@@H](O)[C@H](C)O2)[C@H](C)[C@@H](O[C@@H]2O[C@H](C)C[C@H](N(C)C)[C@H]2O)[C@](C)(OC)C[C@@H](C)C(=O)[C@H](C)[C@@H](O)[C@]1(C)O`: the Potency entry in test [1], in [3], in test [5], in [6], in test [8] and in [9] was “inactive” in each case. The Potency entry in test [10], in test [12], in [13] and in [14] was “inactive” in each case. Moreover, the outcome in [2] and in test [4] was inactive. Besides, in test [7], the max activation is -0.482%. Also, the Potency in test [11] is 63.8 µM (active).

For `CC1=C(C/C=C(\C)CCC[C@H](C)CCC[C@H](C)CCCC(C)C)C(=O)c2ccccc2C1=O`, the Potency result in test [1], in test [3], in test [5], in test [6], in test [9] and in test [11] was “inactive” throughout. Moreover, the Potency result in [14] and in test [15] was “inactive” in each case. In addition, the compound was called inactive in test [2] and in test [4]. Also, the max activation in [7] was -2.63%. The Potency in test [8] is 11.2 µM (active).

As to `CC(C)(C)C(=O)Oc1ccc(S(=O)(=O)Nc2ccccc2C(=O)NCC(=O)O)cc1`, the Potency entry in test [1], in test [3], in test [5], in test [6], in test [8] and in [9] was “inactive” in each case. Further, the Potency result in test [10], in test [11], in test [13] and in test [15] was “inactive” throughout. In addition, the compound was called inactive in test [2] and in test [4]. Moreover, the max activation in test [7] is -2.02%.

As for `CCOc1c(N2CCOCC2)cnn(C)c1=O`, the Potency entry in [1], in test [3], in test [5], in test [6], in test [10] and in test [11] was “inactive” throughout. The Potency result in test [12], in [13] and in test [14] was “inactive” in each case. Further, the compound was classed as inactive in [2] and in test [4].

As for `CC1=NS(=O)(=O)c2cc(Cl)ccc2N1`, the Potency entry in test [1], in test [3], in test [5], in [6], in [10] and in [11] was “inactive” each time. Further, the Potency entry in [12], in test [14] and in test [15] was “inactive” throughout. The outcome in test [2] and in test [4] was inactive. In addition, in test [13], the Potency was 15.5 µM (active).
